Where “and” joins values, the source holds several entries; their conditions need not be identical. Identical values can stand only once. Hit rate of the full screen: of about 420,000 compounds, about 50,000 (12%) were called active. Entries that show only a call come without a potency. Not shown: some 26% with an inconclusive outcome. Calls come from the whole dose curve; as a rule, active = well fitted inhibition curve with a large enough effect; inconclusive = small, poorly fitted or top-dose-only effect; inactive = flat fitted curve, though single readings scatter. The sample as a whole holds a higher share of actives than the screen did.
Potency is the fitted concentration of half-maximal effect.

The test in a line: qHTS for Inhibitors of human tyrosyl-DNA phosphodiesterase 1 (TDP1): qHTS in cells in presence of CPT. Note: nearly all actives have a fitted effect of over 55% in size. The conditions noted are these: chicken DT40 Tdp1-/-;hTDP1 cells + 20 nM CPT, ATP luminescence, 48 h; series mostly up to 46.2 µM. The procedure, abridged: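 Chicken DT40 Tdp1-/- cells stably complemented with human TDP1 were seeded at 400 cells/well in medium containing 20 nM camptothecin, exposed to pin-transferred compounds, and grown at 37 °C for at least 48 hr. Viability was read as ATP luminescence.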
For orientation: qHTS replaces the single test concentration by a dilution series.
`CCOC(=O)c1cc(-c2ccc(F)cc2)n(CC(=O)NCc2ccccn2)c1C`: the Potency result is “inactive”.

In the case of `C=CCN1C(=O)C2(OCCCO2)c2cccc(Cl)c21`, the Potency entry was “inactive”.

`CC(C)(C)c1ccc(SCCc2ccncc2)cc1`: the Potency is 18.4 µM (active).

For `O=C(C[n+]1cc(-c2ccc(Cl)c(Cl)c2)n2c1CCC2)c1cccs1`, the Potency is 10.3 µM (active).

For the compound `OCc1ccc(OCCCOc2cccc3cccnc23)cc1`, the Potency entry is “inactive”.

As to `CCNC(=O)Nc1ccc(S(=O)(=O)Nc2cnc(C)nc2C)cc1`, the Potency entry is “inactive”.

As for `CS(=O)(=O)C1=NN2C(=N)/C(=C\c3ccc(OCCOc4ccccc4)cc3)C(=O)N=C2S1`, the Potency entry is “inactive”.

In the case of `Cc1c(CCC(=O)O)c(=O)oc2cc(OCc3ccc(Br)cc3)ccc12`, the Potency result is “inactive”.

Regarding `CC(=O)NC(c1ccccc1)c1nc(-c2ccccc2C)cs1` (stereo not given), the Potency entry is “inactive”.

Take `Cc1ccc(Sc2ccncc2S(N)(=O)=O)cc1`: the Potency result is “inactive”.

With `O=C(CCC(=O)NNc1nc2ccccc2c2nc(-c3ccccc3)nn12)NCCCN1CCCC1=O`, the Potency result was “inactive”.

On to `CC(C)(C)CC(=O)Nc1nc(C(N)Cc2ccc(C(F)(F)F)cc2)cs1` (stereo not given), for which the Potency is 23.1 µM (active).

Regarding `CC(OC(=O)/C=C/c1ccccc1)C(=O)NC1CCCCC1C` (stereo not given), the Potency entry was “inactive”.

Turning to `Nn1c(Cc2cccc3ccccc23)nnc1SCC(=O)N1CC(=O)Nc2ccccc21`, the Potency entry was “inactive”.

Regarding `Cc1cc(NC(=O)c2ccccc2C)no1`, the Potency entry is “inactive”.

As for `O=C1C=C(c2cccc(Cl)c2)C[C@@H](c2ccc(F)cc2)C1`, the Potency entry is “inactive”.

For the compound `Cc1c(NC(=O)CCCOc2ccccc2)cccc1[N+](=O)[O-]`, the Potency result was “inactive”.

As for `COc1ccc(CCNc2nc(C)cc(C)n2)cc1OC`, the Potency entry is “inactive”.

Turning to `Cc1nc2ccccc2c(=O)n1-c1ccc(NS(=O)(=O)c2ccc(F)cc2F)cc1`, the Potency result was “inactive”.

On to `COc1ccc(N(CC(=O)Nc2ccc(F)c(F)c2)S(=O)(=O)c2c(C)[nH]c(=O)[nH]c2=O)cc1`, for which the Potency entry is “inactive”.

In the case of `COCCNc1cc(NCCOC)c([N+](=O)[O-])cc1[N+](=O)[O-]`, the Potency entry was “inactive”.

Regarding `Cc1cccc(Cc2c(C)nc3nc(SCc4ccccc4Cl)nn3c2C)c1`, the Potency was 23.1 µM (active).

Take `Cc1ccc2nc(-c3ccc(C)c(NC(=O)Cc4ccccc4)c3)oc2c1`: the Potency entry was “inactive”.

Take `Cc1cc(C)c2c(n1)sc1c(=O)n(-c3ccccc3)c(=O)[nH]c12`: the Potency result is “inactive”.

Consider `O=S(=O)(c1ccc(-c2ccno2)s1)N1CCCCC1`, for which the Potency entry was “inactive”.

As for `Cc1ccc(NC(=O)c2cc3ccccc3o2)cc1`, the Potency result is “inactive”.

Take `COC(=O)c1sc(-c2ccc(C(C)(C)C)cc2)cc1NC(=O)/C=C/C(=O)O`: the Potency is 4.61 µM (active).

Consider `CC(C)c1cc(C(=O)N/N=C/C(Br)=C/c2ccccc2)n[nH]1`, for which the Potency was 2.31 µM (active).

Regarding `Cc1nc(NCCN)c(C#N)c2c1COC(C)(C)C2`, the Potency result is “inactive”.

Regarding `COc1ccc(-n2cc(CNC3CCOCC3)c(-c3cccc(F)c3)n2)cc1`, the Potency is 20.6 µM (active).

Take `O=C(Cc1ccccc1)N1N=C(c2ccncc2)CC1(O)C(F)(F)F` (stereo not given): the Potency entry is “inactive”.

`CN(c1ccccc1)c1nc(N)c([N+](=O)[O-])c(NCc2ccco2)n1`: the Potency entry was “inactive”.

With `N#C/C(=C\c1cccc(F)c1)c1nc(-c2cc3c(ccc4ccccc43)oc2=O)cs1`, the Potency entry is “inactive”.

`Cc1ccc(SC(CC(=O)c2ccc(C(C)(C)C)cc2)C(=O)O)cc1` (stereo not given): the Potency was 3.66 µM (active).

`CSCCC(NC(=O)COc1ccccc1)C(=O)OCCOc1ccc(Br)cc1` (stereo not given): the Potency result was “inactive”.

Consider `CCSc1nc2sc3c(c2c(=O)[nH]1)CC(C)(C)OC3`, for which the Potency result was “inactive”.

Consider `COc1ccc(C(=O)NNC(=S)NC(=O)c2ccccc2)cc1`, for which the Potency is 9.2 µM (active).

As for `CC(=O)Cn1cnc2c(cnn2-c2ccccc2)c1=O`, the Potency result was “inactive”.

For the compound `Cc1cccc(NC(=O)C2CCCN2S(=O)(=O)c2cccc3nsnc23)c1C` (stereo not given), the Potency entry is “inactive”.

Take `COc1cc(C(C)=O)ccc1OC(=O)CN1C(=O)c2ccccc2C1=O`: the Potency result is “inactive”.

With `Cc1cc(NC(=O)CSc2nc(=O)cc(N)n2-c2ccc(F)cc2)no1`, the Potency entry is “inactive”.

For the compound `COc1ccc(C(=O)N/N=C(\C)CC(=O)Nc2ccc(Cl)cn2)cc1`, the Potency entry is “inactive”.

Take `Cc1cnc(NC(=O)c2ccc(Cl)nc2)s1`: the Potency result was “inactive”.

Turning to `COC(=O)c1sccc1NC(=O)CCC1CCCC1`, the Potency result was “inactive”.

Regarding `COCC(=O)Nc1c(I)c(C(=O)NCC(O)CO)c(I)c(C(=O)N(C)CC(O)CO)c1I` (stereo not given), the Potency result is “inactive”.

Turning to `O=C(C1CCCN(S(=O)(=O)c2ccccc2)C1)N1CCN(c2ccc(F)cc2)CC1` (stereo not given), the Potency is 11.6 µM (active).

On to `CCOC(=O)c1c(NC(=O)/C=C/c2ccco2)sc(C)c1C`, for which the Potency entry was “inactive”.

`O=C(OC1CC2CC1[C@H]1CCCCN1C2=O)N1CCOCC1` (stereo not given in full): the Potency entry is “inactive”.

Take `Cc1cc2nc3n(c2cc1C)CC1CC(C(=O)NCCC(C)C)N(C)C31` (stereo not given): the Potency result is “inactive”.

In the case of `CCSc1ncc(Cl)c(C(=O)Nc2cc(C)ccc2C)n1`, the Potency entry is “inactive”.

With `Cc1ccc(CN2CCCOCCS2(=O)=O)cc1`, the Potency entry was “inactive”.

Turning to `CCC(C)N1C(=S)SC(C)(C)C1N(O)C(=O)NC1CCCCC1` (stereo not given), the Potency entry is “inactive”.

As for `COc1ccccc1-n1c(SCC(=O)Nc2cccc(C(=O)O)c2)nnc1-c1ccccc1O`, the Potency entry was “inactive”.

Regarding `COc1cccc(CNC(=O)c2nnn(CC(=O)Nc3cc(C)ccc3C)c2N)c1`, the Potency entry was “inactive”.

In the case of `CCOC(=O)C1=C(CSc2nccn2C)NC(=O)NC1c1ccc(OC)cc1` (stereo not given), the Potency entry is “inactive”.

Take `C=Cn1cc[n+](CC(=O)c2ccc(OC)c(OC)c2)c1`: the Potency entry was “inactive”.

As to `Cc1cc(C)c(S(=O)(=O)N2CCC(C(=O)OCc3c(C)noc3C)CC2)c(C)c1`, the Potency entry is “inactive”.

With `O=[N+]([O-])c1ccccc1/C=C/CN1CCC(O)CC1`, the Potency result is “inactive”.

`CC1CCCN(C(=O)Cn2c(=O)oc3cc(S(=O)(=O)N4CCCCC4C)ccc32)C1` (stereo not given): the Potency entry is “inactive”.

Turning to `CC12CCC(C(=O)N(NC(=O)c3ccccc3O)C1=O)C2(C)C` (stereo not given), the Potency was 20.6 µM (active).

With `CCCCNC(=O)C(C)N(CCN(C)C)C(=O)CCCCCN1C(=O)NC(c2ccc(Cl)cc2)C(C(=O)OCc2ccccc2)=C1C` (stereo not given), the Potency was 7.31 µM (active).

For `O=C(NCc1ccco1)c1cccc(-c2ccc3nncn3c2)c1`, the Potency entry is “inactive”.

Consider `CC(Oc1ccc(F)cc1)C(=O)Nc1cc(S(=O)(=O)N2CCOCC2)ccc1N1CCN(C)CC1` (stereo not given), for which the Potency result is “inactive”.

In the case of `COc1ccc(S(=O)(=O)NCCc2cc3ccc(C)c(C)c3[nH]c2=O)cc1`, the Potency is 14.6 µM (active) and 18.4 µM (active).

With `Cc1nn(CC(=O)NCCc2ccccc2)c(=O)c2cc3occc3n12`, the Potency result was “inactive”.

For the compound `COc1ccc2[nH]c(=O)c(-c3noc(-c4ccc(F)cc4)n3)cc2c1`, the Potency entry is “inactive”.

In the case of `CC(C)(C)OC(=O)N(Cc1ccco1)S(=O)(=O)c1ccccc1Br`, the Potency entry was “inactive”.

Turning to `N/C(=N/O)c1cccn1Cc1ccccc1[N+](=O)[O-]`, the Potency result was “inactive”.

As to `CN(C)CC(C)(C)CNC(=O)c1cc(Br)cc(Br)c1O`, the Potency result was “inactive”.

Turning to `COc1ccc(CCNC(=O)COC(=O)C2CCCCC2)cc1`, the Potency result is “inactive”.

`Cc1[nH]c2ccc(C(=O)N3CCN(C)CC3)cc2c1C`: the Potency entry was “inactive”.

For the compound `COc1ccc(NC(=O)C(=O)NCc2ccco2)cc1`, the Potency entry is “inactive”.

In the case of `O=C(Nc1cccnc1Cl)c1cc(-c2cccc(Cl)c2)on1`, the Potency result is “inactive”.

Take `Cn1c(=O)c(=O)n(C)c2cc(S(=O)(=O)CCC(=O)N3CCCCC3)ccc21`: the Potency entry is “inactive”.

With `Cc1nc(C)c(C(=O)N(c2ccc(C)c(C)c2)C(C(=O)NCc2ccco2)c2ccccc2)s1` (stereo not given), the Potency result is “inactive”.

As for `CCOC(=O)N1CCN(S(=O)(=O)c2ccc(OC)cc2)CC1`, the Potency result is “inactive”.

Take `O=C1OC(c2ccc(Cl)cc2)=N/C1=C\c1cccnc1`: the Potency entry was “inactive”.

Turning to `COc1ccccc1CCNC(=O)c1cnccn1`, the Potency entry was “inactive”.

As for `CC(=O)Nc1c(-c2ccc(C)cc2)nc2ccc(Cl)cn12`, the Potency entry is “inactive”.

With `Cc1ccc2oc(C(=O)N3CCN(C)C[C@@H]3C(C)C)c(C)c2c1`, the Potency result was “inactive”.

`Cc1ccc(C)c(-n2cc(CN3CCN(C(=O)c4ncn[nH]4)CC3)c(-c3ccccc3)n2)c1`: the Potency result is “inactive”.

In the case of `O=C(NNC1=C(C(=O)C(F)(F)F)CCC1)c1ccncc1`, the Potency is 1.64 µM (active).

For `NC(=O)CSc1nnc(NC(=O)c2ccc3ccccc3c2)s1`, the Potency result is “inactive”.

Take `O=C(C(=O)N1CCN(c2ccccc2)CC1)c1ccc2c(c1)OCO2`: the Potency result was “inactive”.

`COCc1c(C(=O)N/N=C\c2cccnc2)nnn1-c1nonc1N`: the Potency entry is “inactive”.

Consider `COC(=O)Cc1c(-c2[nH]c3ccccc3c2CC(=O)OC)[nH]c2ccccc12`, for which the Potency is 20.6 µM (active).

Take `CC1CN(C(=O)c2cc(COc3c(F)cccc3F)on2)CCN1C` (stereo not given): the Potency result was “inactive”.

Consider `Cc1ccc2c(c1)N(CC(=O)N1CCC(O)CC1)C(=O)CO2`, for which the Potency entry was “inactive”.

`S=C(NC1CCCCC1)NN1CCOCC1`: the Potency entry was “inactive”.

`CC(=O)c1c(OCC(=O)N(C)C2CCCCC2)ccc2c(C)cc(=O)oc12`: the Potency entry is “inactive”.

In the case of `CCOC(=O)n1c(SCC(=O)N(CC)CC)nc2ccccc21`, the Potency entry is “inactive”.

For `COC(=O)c1ccc(/C=N/N2C(C)CCCC2C)cc1` (stereo not given), the Potency result was “inactive”.

`Cc1cc(C)c(C#N)c(SCC(=O)N(CC(C)C)C2CCS(=O)(=O)C2)n1` (stereo not given): the Potency result was “inactive”.

Consider `COc1ccc(OC)c(Cc2cnc3nc(N)nc(N)c3c2C)c1`, for which the Potency is 0.259 µM (active).

Regarding `COc1ccc(-n2c(SCC(=O)Nc3sc4c(c3C#N)CCCC4)nnc2-c2ccc(O)cc2)cc1`, the Potency result is “inactive”.

Take `CC(=O)Nc1cc(C(=O)N2CCc3c(Cl)cccc3C2)cc2ncn(CCc3ccccn3)c12`: the activity change, negative = growth inhibition is -10.1% [at 9.04 µM] (inactive).

Turning to `CCCCOCCCNC(=O)C[C@@H]1C[C@@]2(C(=O)OCC)CCCC=C2N(CCC2=CCCCC2)C1=O`, the Potency is 13 µM (active).

As to `CC(NC(=O)Nc1ccccc1)C(c1cccs1)N1CCN(c2ccccc2)CC1` (stereo not given), the Potency is 13 µM (active).

`COc1ccccc1N(CC(=O)NC1CCCC1)C(=O)C1(C)CC(=O)N=C2C=CC(C)=CN21` (stereo not given): the Potency result is “inactive”.

With `CCc1ccc(NC(=O)CC2C(=O)NCCN2C(=S)Nc2ccccc2)cc1` (stereo not given), the Potency result was “inactive”.

As to `CCOC(=O)C(C(=O)c1ccccc1)C(c1ccccc1)c1nccc2ccccc12` (stereo not given), the Potency was 20.6 µM (active).

Turning to `COC(=O)Nc1nc2ccc(Sc3ccccc3)cc2[nH]1`, the Potency is 651 nM (active) and 360 nM (active) and 517 nM (active).

On to `Cc1noc(C)c1S(=O)(=O)N(C)C[C@H]1Oc2ccc(NC(=O)C3CCCCC3)cc2C(=O)N([C@H](C)CO)C[C@@H]1C`, for which the Potency entry was “inactive”.

On to `CC1(C)C2CC[C@]3(C)C(CC=C4[C@@H]5C[C@@](C)(CO)CC[C@]5(C(=O)O)CC[C@]43C)[C@@]2(C)CC[C@@H]1O` (stereo not given in full), for which the Potency result was “inactive”.

For the compound `Cc1ccccc1-c1nc(NC(C)C)nc2cc(-c3ccccc3)sc12`, the Potency was 16.4 µM (active).

Values taken from PubChem BioAssay AID686979 (National Center for Advancing Translational Sciences (NCATS), 2013).
